From ChEMBL document CHEMBL1961873, “Compounds: GSK PKIS; Assays: Nanosyn kinase panel” (2012) come the findings set out here.

What is called inhibition is the drop in the measured response relative to a control, in per cent.

Test [1] concerns the target T1, Muscle, skeletal receptor tyrosine-protein kinase (Homo sapiens) (UniProt O15146).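 Note: reported value is the mean percent inhibition of MuSK kinase.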
T1 sequence (whole entry): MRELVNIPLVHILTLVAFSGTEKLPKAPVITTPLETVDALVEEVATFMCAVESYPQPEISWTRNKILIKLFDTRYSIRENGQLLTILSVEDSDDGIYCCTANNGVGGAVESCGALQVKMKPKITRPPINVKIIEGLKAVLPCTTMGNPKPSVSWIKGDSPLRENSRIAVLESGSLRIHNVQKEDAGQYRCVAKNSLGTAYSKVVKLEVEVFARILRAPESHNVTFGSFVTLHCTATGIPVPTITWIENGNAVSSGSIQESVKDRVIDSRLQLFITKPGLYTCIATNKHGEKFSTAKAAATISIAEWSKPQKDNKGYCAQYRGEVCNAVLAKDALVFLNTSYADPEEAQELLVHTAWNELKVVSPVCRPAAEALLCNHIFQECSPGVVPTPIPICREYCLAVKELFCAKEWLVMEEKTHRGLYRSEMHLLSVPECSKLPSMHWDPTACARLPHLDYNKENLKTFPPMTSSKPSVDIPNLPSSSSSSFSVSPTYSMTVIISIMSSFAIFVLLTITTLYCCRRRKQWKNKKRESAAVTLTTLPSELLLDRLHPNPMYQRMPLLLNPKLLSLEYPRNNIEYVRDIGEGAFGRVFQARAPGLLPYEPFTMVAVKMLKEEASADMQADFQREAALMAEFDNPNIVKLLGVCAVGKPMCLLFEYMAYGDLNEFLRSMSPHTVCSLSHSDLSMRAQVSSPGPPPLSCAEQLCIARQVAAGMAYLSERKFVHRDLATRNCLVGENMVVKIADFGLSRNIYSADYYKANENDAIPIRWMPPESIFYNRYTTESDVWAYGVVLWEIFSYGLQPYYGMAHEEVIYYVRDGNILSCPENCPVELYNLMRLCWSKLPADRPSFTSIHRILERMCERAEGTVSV
Particulars: at 1 µM.

The target of test [2] is Platelet-derived growth factor receptor alpha (Homo sapiens) (UniProt P16234). The following applies: at 0.1 µM.
Platelet-derived growth factor receptor alpha (Homo sapiens), sequence (P16234 whole entry): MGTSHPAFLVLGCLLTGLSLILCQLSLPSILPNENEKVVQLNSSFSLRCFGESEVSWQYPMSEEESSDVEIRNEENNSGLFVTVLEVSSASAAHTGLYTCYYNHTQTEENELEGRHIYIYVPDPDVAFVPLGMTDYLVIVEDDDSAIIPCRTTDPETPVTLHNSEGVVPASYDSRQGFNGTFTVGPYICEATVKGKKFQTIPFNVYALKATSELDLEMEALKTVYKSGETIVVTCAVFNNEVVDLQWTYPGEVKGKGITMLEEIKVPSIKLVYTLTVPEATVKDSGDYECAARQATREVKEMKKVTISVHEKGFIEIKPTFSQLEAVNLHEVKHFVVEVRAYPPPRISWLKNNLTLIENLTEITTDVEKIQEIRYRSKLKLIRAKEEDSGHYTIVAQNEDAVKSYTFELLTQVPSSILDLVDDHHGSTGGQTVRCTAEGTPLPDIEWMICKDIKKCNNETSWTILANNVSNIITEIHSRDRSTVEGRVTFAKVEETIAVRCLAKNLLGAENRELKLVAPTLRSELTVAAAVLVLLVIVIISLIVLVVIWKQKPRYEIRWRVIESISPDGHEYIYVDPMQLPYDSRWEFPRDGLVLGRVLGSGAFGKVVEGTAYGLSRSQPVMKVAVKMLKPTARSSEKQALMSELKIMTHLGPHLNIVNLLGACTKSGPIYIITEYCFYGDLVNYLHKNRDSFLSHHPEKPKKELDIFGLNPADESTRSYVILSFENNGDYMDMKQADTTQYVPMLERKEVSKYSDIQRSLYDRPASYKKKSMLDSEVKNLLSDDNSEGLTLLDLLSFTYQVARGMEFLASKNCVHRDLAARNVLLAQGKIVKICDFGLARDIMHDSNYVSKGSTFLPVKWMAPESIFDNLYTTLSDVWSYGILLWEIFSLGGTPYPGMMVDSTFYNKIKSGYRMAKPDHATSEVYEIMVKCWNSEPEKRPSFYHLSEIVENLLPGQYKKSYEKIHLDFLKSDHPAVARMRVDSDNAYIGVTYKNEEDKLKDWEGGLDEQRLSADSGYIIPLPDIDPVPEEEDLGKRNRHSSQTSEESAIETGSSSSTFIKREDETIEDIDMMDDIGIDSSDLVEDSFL
Test [3] shares this target. Particulars: at 1 µM.
For test [4], the system named is Platelet-derived growth factor receptor alpha (Homo sapiens), P16234 [D842V]. Particulars: at 0.1 µM.
Platelet-derived growth factor receptor alpha (Homo sapiens), P16234 [D842V], sequence (P16234 whole entry D842V): as the sequence (P16234 whole entry) above, with D842V counted along it
Test [5] has the same test system. The following applies: at 1 µM.
Test [6] has as its system Platelet-derived growth factor receptor alpha (Homo sapiens), P16234 [T674I]. The following applies: at 0.1 µM.
The test system is the same in test [7]. Particulars: at 1 µM.
The test system of test [8] is Platelet-derived growth factor receptor alpha (Homo sapiens), P16234 [V561D]. Particulars: at 0.1 µM.
Platelet-derived growth factor receptor alpha (Homo sapiens), P16234 [V561D], sequence (P16234 whole entry V561D): as the sequence (P16234 whole entry) above, with V561D counted along it
The test system is the same in test [9]. Particulars: at 1 µM.
Test [10] addresses Platelet-derived growth factor receptor beta (Homo sapiens) (UniProt P09619). Particulars: at 0.1 µM.

SMILES strings stand for the structures.

Platelet-derived growth factor receptor alpha (Homo sapiens), P16234 [T674I], sequence (P16234 whole entry T674I): as the sequence (P16234 whole entry) above, with T674I counted along it
Platelet-derived growth factor receptor beta (Homo sapiens), sequence (P09619 whole entry): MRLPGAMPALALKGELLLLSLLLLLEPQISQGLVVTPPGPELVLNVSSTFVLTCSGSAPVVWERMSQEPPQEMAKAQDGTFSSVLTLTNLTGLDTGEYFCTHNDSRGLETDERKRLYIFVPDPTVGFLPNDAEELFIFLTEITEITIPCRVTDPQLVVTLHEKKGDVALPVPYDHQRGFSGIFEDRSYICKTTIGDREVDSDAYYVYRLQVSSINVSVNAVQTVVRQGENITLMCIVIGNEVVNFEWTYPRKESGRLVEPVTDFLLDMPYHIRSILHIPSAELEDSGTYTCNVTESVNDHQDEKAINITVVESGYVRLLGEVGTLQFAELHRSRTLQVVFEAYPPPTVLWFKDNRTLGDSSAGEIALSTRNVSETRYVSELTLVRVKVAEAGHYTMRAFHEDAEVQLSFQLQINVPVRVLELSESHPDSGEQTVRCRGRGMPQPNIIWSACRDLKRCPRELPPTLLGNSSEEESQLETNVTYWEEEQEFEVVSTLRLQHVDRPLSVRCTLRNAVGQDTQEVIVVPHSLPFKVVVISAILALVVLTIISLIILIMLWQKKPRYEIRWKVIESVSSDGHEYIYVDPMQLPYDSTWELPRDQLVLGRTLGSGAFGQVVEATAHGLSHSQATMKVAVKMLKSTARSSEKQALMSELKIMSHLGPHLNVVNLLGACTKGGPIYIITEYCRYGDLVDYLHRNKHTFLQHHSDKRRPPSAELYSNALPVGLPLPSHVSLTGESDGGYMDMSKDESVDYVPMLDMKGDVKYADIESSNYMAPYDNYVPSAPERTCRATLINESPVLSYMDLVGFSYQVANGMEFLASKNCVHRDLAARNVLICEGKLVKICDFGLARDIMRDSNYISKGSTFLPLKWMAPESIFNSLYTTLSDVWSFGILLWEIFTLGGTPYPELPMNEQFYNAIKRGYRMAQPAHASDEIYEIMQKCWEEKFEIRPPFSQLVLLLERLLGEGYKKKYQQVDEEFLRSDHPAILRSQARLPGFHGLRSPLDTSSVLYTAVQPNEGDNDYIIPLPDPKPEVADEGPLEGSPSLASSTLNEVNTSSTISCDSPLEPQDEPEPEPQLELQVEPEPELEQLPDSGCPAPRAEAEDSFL

With `COc1ccc2c(-c3ccnc(Nc4cccc(OC(F)(F)F)c4)n3)cnn2n1`, the inhibition was 11.5% in test [1]; 9.71% in test [2]; 30.5% in [3]; -0.9% in test [4]; 13.4% in [5]; 7.01% in test [6]. For the same compound, the inhibition in test [7] was 9.76%; in test [8] it was 5.14%; in [9] it was 19.4%; in test [10] it was 4.02%.
In the case of `CN1CCC(n2cnc(-c3ccc(F)cc3)c2-c2ccnc(N)n2)CC1`, the inhibition in [1] was 3.89%; in test [2], 6.86%; in test [3], 25.6%; in test [4] it was 3.56%; in [5], 17.9%; in [6], 4.48%. Moreover, the inhibition in test [7] amounted to 5.18%; in test [8], 4.45%; in test [9], 16.9%; in test [10], 4.26%.
Regarding `NC(=O)c1sc(-n2cnc3ccc(C(F)(F)F)cc32)cc1OCc1ccccc1Br`, the inhibition in test [1] came to 2.38%; in [2], 4.59%; in [3], 11%; in test [4] it was 1.61%; in test [5], 5.02%; in [6], 5.32%. Besides, the inhibition in test [7] is 5.62%; in test [8] it was 3.53%; in [9], 4.84%; in test [10], -1.07%.
As for `CCOc1ccc2c(-c3ccnc(Nc4cccc(C(F)(F)F)c4)n3)cnn2n1`, the inhibition in [1] was determined as 1.27%; in [2], 9.61%; in [3], 27.3%; in test [4], 2.8%; in [5], 10.2%; in test [6], 3.74%. The inhibition in test [7] came out at 9.48%; in test [8], 2.96%; in test [9], 15.9%; in test [10], 7.67%.
On to `c1ccc(-c2nc3n(c2-c2ccc4c(c2)OCO4)CCC3)nc1`, for which the inhibition in test [1] was found to be 2.2%; in [2] it was 3.23%; in test [3], 7.15%; in test [4], 3.87%; in [5], 2.04%; in [6], 2.77%. Also, the inhibition in [7] is 2.15%; in test [8], 2.48%; in test [9], 2.33%; in [10], 3.66%.
With `Cc1cccc(Nc2ncc(-c3ccccc3)o2)c1`, the inhibition was found to be 5.58% in [1]; 7.16% in test [2]; 29.9% in test [3]; 1.63% in test [4]; 5.43% in test [5]; 7.94% in test [6]. Besides, the inhibition turned out to be 50.3% in test [7], 22.5% in [8], 48.7% in test [9] and 7.93% in test [10].
`CN1CCC(n2cnc(-c3ccc(F)cc3)c2-c2ccnc(Nc3ccccc3)n2)CC1`: the inhibition in test [1] came out at 2.15%; in [2], 8.81%; in test [3], 22.1%; in test [4], 4.56%; in test [5] it was 18.6%; in [6], 5.9%. Further, the inhibition in test [7] is 5.98%; in test [8], 5.65%; in test [9] it was 15.5%; in test [10], 7.67%.
Turning to `COc1ccc(CNC(=O)c2ccc(-c3cc(-c4nnc(C)o4)ccc3C)cc2)cc1`, the inhibition in [1] is -7.05%; in test [2], 12.6%; in [3], 16.5%; in test [4] it was 3.66%; in [5] it was 3.96%; in [6], 5.1%. Moreover, the inhibition in test [7] was determined as 6.47%; in [8], 7.3%; in test [9], 4.07%; in [10], 8.68%.
As to `CCn1c(-c2nonc2N)nc2c(C#CC(C)(C)O)nc(OC[C@H](N)c3ccccc3)cc21`, the inhibition amounted to 5.52% in test [1]; 4.66% in test [2]; 43.8% in test [3]; 12.2% in test [4]; 61.6% in test [5]; 9.88% in test [6]. Further, the inhibition in test [7] was determined as 47%; in test [8] it was 4.88%; in [9], 42.3%; in [10], 13%.
On to `CCn1c(-c2nonc2N)nc2c(C#CC(C)(C)O)ncc(OC3CCNCC3)c21`, for which the inhibition was 5.05% in test [1]; 4.05% in test [2]; 19.5% in test [3]; 5.06% in test [4]; 33.8% in test [5]; 4.95% in test [6]. The inhibition in test [7] was determined as 28.3%; in test [8], 2.59%; in test [9], 17%; in [10], 5.33%.
On to `CCc1nn2ncccc2c1-c1ccnc(NC2CC2)n1`, for which the inhibition came out at 3.55% in test [1]; 4.59% in test [2]; 8.05% in test [3]; 1.28% in [4]; 5.3% in [5]; 4.48% in test [6]. The inhibition in test [7] was determined as 5.6%; in test [8], 3.69%; in [9] it was 5.92%; in test [10] it was 4.03%.
Turning to `Cc1cccc2c1NC(=O)/C2=N\Nc1ccc(S(N)(=O)=O)cc1`, the inhibition in test [1] was found to be 5.17%; in test [2] it was 7.81%; in [3], 17.4%; in test [4], 0.21%; in [5], 8.1%; in [6], 3.33%. For the same compound, the inhibition was 7.27% in test [7], 13.4% in test [8], 41.3% in test [9] and 2.52% in test [10].
As for `Fc1ccc(-c2nn3ncccc3c2-c2ccnc(Nc3ccc4c(c3)OCCO4)n2)cc1`, the inhibition worked out at 3.55% in [1]; 15.1% in test [2]; 54.8% in [3]; 12.1% in [4]; 56.1% in test [5]; 5.87% in test [6]. Further, the inhibition was 17.9% in [7], 21.9% in [8], 72% in test [9] and 29.3% in test [10].
As to `c1ccc(COc2ccc(Nc3ncnc4ccc(-c5ccco5)cc34)cc2)cc1`, the inhibition is 1.01% in [1]; 3.81% in [2]; 6.96% in test [3]; 2.63% in test [4]; 3.21% in [5]; 2.49% in test [6]. For the same compound, the inhibition in test [7] was 3.6%; in [8] it was 2.39%; in test [9], 2.43%; in test [10], -0.23%.
In the case of `CS(=O)(=O)CCNCc1coc(-c2ccc3ncnc(Nc4ccc(OCc5ccccc5)cc4)c3c2)c1`, the inhibition in test [1] turned out to be 4.59%; in [2], 7.28%; in test [3], 11.5%; in test [4], 3.71%; in [5], 4.82%; in test [6] it was 3.65%. For the same compound, the inhibition was 6.58% in [7], 3.61% in test [8], 12.8% in test [9] and 3.03% in test [10].
Regarding `CCN1CCC(CC(=O)Nc2n[nH]c3nnc(-c4cccc(F)c4F)cc23)CC1`, the inhibition in test [1] is -2.42%; in test [2], 5.32%; in test [3], 10.4%; in test [4] it was 4.75%; in [5], 2.84%; in test [6], 3.48%. The inhibition is 4.83% in test [7], 2.85% in test [8], 3.83% in test [9] and -0.56% in test [10].
As for `COc1cc2c(cc1Nc1nc(Nc3ccsc3C(N)=O)c3cc[nH]c3n1)N(C(=O)CN(C)C)CCC2(C)C`, the inhibition in test [1] was found to be 62.4%; in test [2], 21.6%; in test [3], 63.2%; in test [4], 5.04%; in [5], 20.5%; in test [6] it was 8.69%. For the same compound, the inhibition in [7] is 16.9%; in test [8], 13.1%; in test [9] it was 46.1%; in [10], 15.1%.
For `COc1cccc(-n2ncc3c(N/N=C/c4ccc(F)cc4)ncnc32)c1`, the inhibition in test [1] is 9.49%; in [2] it was 15.8%; in [3], 42.1%; in [4], 9.48%; in [5] it was 45.4%; in test [6] it was 9.07%. Further, the inhibition in [7] came out at 29.6%; in [8], 8.4%; in [9], 37.1%; in test [10], 12.8%.
Take `FC(F)(F)c1cccc(-c2nn3ncccc3c2-c2ccnc(Nc3ccc4c(c3)OCCO4)n2)c1`: the inhibition in test [1] is 2.21%; in test [2] it was 5.63%; in test [3], 15.1%; in test [4], 3.38%; in [5], 5.8%; in test [6], 2.79%. The inhibition in [7] worked out at 3.91%; in test [8], 1.96%; in [9], 15.8%; in test [10], 6.05%.
